Assay results: PubChem BioAssay (NCATS)
Results filed as inconclusive are left out. Activity calls are given as the source filed them. Calls follow the shape of the dose curve; as a rule, active = well fitted curve in the direction sought with a large enough effect; inconclusive = small, poorly fitted or top-dose-only effect, or another doubt; inactive = no such curve, though single readings can be large; an effect the other way counts as inactive or inconclusive.

Columns and labels:
[1] = qHTS of pediatric cancer cell lines to identify multiple opportunities for drug repurposing: Primary screen for SJ-GBM2 cells (AID 1347091)
From the text: (§1) Drug repurposing or repositioning has been offered as a strategy for drug development in oncology programs. This approach has special potential for childhood cancers and other rare or orphan diseases, where the expected return on new drug development has been a disincentive to pharmaceuticals.
(§2) In this project we exploit the poly-pharmacology of drugs to discover new indications via phenotypic screening of a panel of 19 well-characterized cell lines derived from solid tumors seen in children and adolescents. The goal is to identify approved drugs with previously unrecognized anticancer properties that has the potential to reveal new mechanisms and biological processes involved in carcinogenesis or drug resistance. We employed a titration-based paradigm (quantitative high-throughput screening or qHTS), where all compounds were tested at multiple concentrations for their effect on cell viability. […] We screened the NIH Chemical Genomics Center (NCGC) Pharmaceutical Collection (NPC) and Mechanism Interrogation Plate (MIPE) small molecule collections of approved and investigational compounds against these cell lines; and measured metabolically active cells after 48 hours of compound treatment as a proxy for cell viability. […]
(§3) [1] Shen, M et al. Quantitative high-throughput phenotypic screening of pediatric cancer cell lines identifies multiple opportunities for drug repurposing. […]

[2] = qHTS of pediatric cancer cell lines to identify multiple opportunities for drug repurposing: Primary screen for A673 cells (AID 1347092); also: nearly all actives have a fitted effect of over 45% in size
How it was run: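 A673 cells (500-1,000 cells/well in growth media) were pre-incubated 5 h at 37 degrees C, then exposed to compounds for 48 h. Viability was read as CellTiter-Glo luminescence; concentration-response curves came directly from the primary screen.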

[3] = qHTS of pediatric cancer cell lines to identify multiple opportunities for drug repurposing: Primary screen for SK-N-MC cells (AID 1347093); also: series mostly up to about 46 µM
From the text: as §1, §2, §3

[4] = qHTS of pediatric cancer cell lines to identify multiple opportunities for drug repurposing: Primary screen for BT-37 cells (AID 1347094); also: series mostly up to about 57 µM
How it was run: (§4)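 Cells seeded at 500-1,000 cells/well in growth media, rested 5 hours at 37 degrees C, 5% CO2, then dosed; MIPE compounds at 11-point (from 0.78 nM) and NPC at 8-point (from 0.59 nM) final concentrations. Viability by CellTiter-Glo luminescence after 48 hours.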

[5] = qHTS of pediatric cancer cell lines to identify multiple opportunities for drug repurposing: Primary screen for NB-EBc1 cells (AID 1347095)
How it was run: as §4

[6] = qHTS of pediatric cancer cell lines to identify multiple opportunities for drug repurposing: Primary screen for U-2 OS cells (AID 1347096); also: nearly all actives have a fitted effect of over 50% in size
From the text: as §1, §2, §3

[7] = qHTS of pediatric cancer cell lines to identify multiple opportunities for drug repurposing: Primary screen for Saos-2 cells (AID 1347097); also: nearly all actives have a fitted effect of over 40% in size
How it was run: as §4

[8] = qHTS of pediatric cancer cell lines to identify multiple opportunities for drug repurposing: Primary screen for SK-N-SH cells (AID 1347098);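 also: DMSO served as neutral control and bortezomib at 2.3 µM as positive control; nearly all actives have a fitted effect of over 65% in size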
How it was run: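 Cells (500-1,000/well) rested 5 h, then received compounds for 48 h; metabolically active cells were measured by CellTiter-Glo luminescence. Final concentrations spanned up to 46 µM (MIPE, 11-point) or 0.59 nM-46 µM (NPC, 8-point) in primary screens, 11-point in follow-ups.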

[9] = qHTS of pediatric cancer cell lines to identify multiple opportunities for drug repurposing: Primary screen for NB1643 cells (AID 1347099); also: nearly all actives have a fitted effect of over 50% in size
How it was run: as §4

[10] = qHTS of pediatric cancer cell lines to identify multiple opportunities for drug repurposing: Primary screen for LAN-5 cells (AID 1347100)
How it was run: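 Cells (500-1,000/well) in growth media were settled 5 h at 37 degrees C, then given compounds for 48 h. Viability was read as CellTiter-Glo luminescence. Primary runs used MIPE at 11 points (0.78 nM-46 µM) and NPC at 8 points (0.59 nM-46 µM); follow-ups used 11 points.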

Measured: outcome

CC(=O)OC(C)OC(=O)C(C)c1ccc(-c2ccccc2)c(F)c1 (stereo not given)
inactive: all assays above

CN1Cc2c(N)cccc2C(c2ccccc2)C1 (stereo not given)
inactive: all assays above
